Vif-APOBEC3F blk = qHTS for Inhibitors of Vif-A3F Interactions: qHTS | 390,000 compounds, 0.2% hits | Potency, µM (doses to about 46.1 µM), for the others: top-dose activity, negative = active | HeLa A3F-eYFP + Vif (tagged APOBEC3F with the HIV-1 protein that degrades it), YFP fluorescence increase; further: potency means the concentration at half of the fitted maximal effect; % of control where 0% means no effect; nearly all actives have a fitted effect of over 65% in size
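HeLa cells stably expressing A3F-eYFP plus Vif, plated and incubated overnight at 37 deg C, then exposed to compounds overnight at 37 deg C. Blocked degradation read as raised yellow fluorescence (Ex 488/Em 500-530).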
IL-2 act = qHTS of IL-2 Activators. activation, % (series mostly up to about 46 µM). IL-2 activation reporter assay, cell-based qHTS; stimulated with anti-CD3/CD4/CD28 beads; in transgenic mouse T cells. 360,000 compounds, 0.065% hits; in the data active means activation above about 50%; inconclusive means mostly about 30% to 49%; further: 0% is about no effect
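Readout is EGFP and DsRed signal by fluorescent plate cytometry after 18 h at 37 degrees C. Transgenic mouse T cells (750/well) received compound for 60 min before bead stimulation (anti-CD3, anti-CD4, anti-CD28); memory T cells served as non-tolerant control.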
Vif-A3G inh = qHTS for Inhibitors of Vif-A3G Interactions: qHTS; DNA dC->dU-editing enzyme APOBEC-3G (Homo sapiens), Q9HC16; HeLa A3G-eYFP + Vif (tagged APOBEC3G with the HIV-1 protein that degrades it), YFP fluorescence, overnight; Potency, µM (doses to about 46.1 µM), for inactives: top-dose activity, negative = active, usual class: inhibitors; 410,000 compounds, 0.076% hits; AID 602310, 2012; further: potency means the concentration at half of the fitted maximal effect; on the % scale 0 is the no-effect control and ±100 the full control effect; nearly all actives have a fitted effect of over 60% in size
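Read-out is eYFP fluorescence (Ex 488/Em 500-530) from Vif-expressing HeLa A3G-eYFP cells; more signal means A3G escaped Vif-mediated degradation. Cells plated overnight, compound pinned in, incubated overnight at 37 deg C.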
KAT2A inh = qHTS Assay for Inhibitors of GCN5L2 | Histone acetyltransferase KAT2A (Homo sapiens), Q92830 | GCN5L2 HAT assay, ThioGlo1 CoA-SH fluorescence | Potency, µM (doses to about 58.9 µM), for inactives: at the top dose activity change, negative = inhibition, actives largely listed as inhibitors | 390,000 compounds, 0.21% hits; further: potency means the concentration at half of the fitted maximal effect; on the % scale 0 is the no-effect control and ±100 the full control effect
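Enzyme at 20nM final was mixed with library compounds for 15 min at room temperature. Peptide H3(1-25) at 75uM, acetyl-CoA at 70uM and ThioGlo1 at 50uM were then added. Plates were read immediately and after 20 min (Ex340nm/Em540nm).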
PKM2 activator = qHTS Assay for Activators of Human Muscle isoform 2 Pyruvate Kinase; Pyruvate kinase PKM (Homo sapiens), P14618; purified PKM2, Kinase-Glo ATP luminescence, activation; response scale: 0% is enzyme alone, no compound; Potency, µM (titrated, usually from 57.5 µM), without a hit: at the top dose activation, most hits filed as activators; 260,000 compounds, 0.34% hits; further: potency means the concentration at half of the fitted maximal effect; on the % scale 0 is the no-effect control and ±100 the full control effect; nearly all actives have a fitted effect of over 55% in size
Target sequence (P14618 whole entry, looked up, canonical isoform): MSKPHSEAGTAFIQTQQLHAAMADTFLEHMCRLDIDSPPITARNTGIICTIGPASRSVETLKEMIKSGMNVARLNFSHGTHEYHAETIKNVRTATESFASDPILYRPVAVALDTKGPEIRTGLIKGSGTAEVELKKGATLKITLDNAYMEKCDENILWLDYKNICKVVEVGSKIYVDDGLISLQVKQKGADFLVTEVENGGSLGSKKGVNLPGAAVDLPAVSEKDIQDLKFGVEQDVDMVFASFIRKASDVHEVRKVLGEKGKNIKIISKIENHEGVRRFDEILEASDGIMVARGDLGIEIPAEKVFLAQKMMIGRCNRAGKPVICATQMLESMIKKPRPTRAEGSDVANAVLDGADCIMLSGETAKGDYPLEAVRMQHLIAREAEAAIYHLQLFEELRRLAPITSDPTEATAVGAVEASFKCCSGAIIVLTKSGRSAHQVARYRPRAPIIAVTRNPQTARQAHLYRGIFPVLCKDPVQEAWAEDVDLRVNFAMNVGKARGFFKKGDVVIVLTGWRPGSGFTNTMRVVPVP
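Purified hPK-M2 (>95% pure) converted ADP (0.1 mM final) to ATP with 0.5 mM PEP in 50 mM imidazole pH7.2, KCl, MgCl2, Tween 20, BSA; 1 h at room temperature. ATP detected by Kinase-Glo luminescence.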
GoLoco inh red = qHTS Assay for Inhibitors of RGS12 GoLoco Motif Activity (Red Fluorophore); Guanine nucleotide-binding protein G(i) subunit alpha-1 (Homo sapiens), P63096; Gai1:RGS12 GoLoco peptide FP, rhodamine, 10 min; AID 880, 2007; Potency, µM (highest dose often 61.6 µM), for the others: at the top dose activity, negative = inhibition, actives largely listed as inhibitors; 230,000 compounds, 0.44% hits; active means well fitted inhibition curve with a large enough effect, not every such curve was filed as active; inactive means no such curve, though single readings can be large or run the other way; further: potency means the concentration at half of the fitted maximal effect; on the % scale 0 is the no-effect control and ±100 the full control effect; nearly all actives have a fitted effect of over 30% in size
* marks the source's active call; other numbers are inactive results; ? = inconclusive; nt = no result given; [ ] = another dose, or the depositor's remark. Shown are actives, neighbours in structure and some others; about 0.77% of the full set was active somewhere. Unless noted, the call rests on the fitted dose curve; in most records, active means well fitted curve in the direction sought with a large enough effect; inconclusive means small, poorly fitted or top-dose-only effect, or another doubt; inactive means no such curve, though single readings can be large; an effect the other way counts as inactive or inconclusive.

SMILES	Vif-APOBEC3F blk	IL-2 act	Vif-A3G inh	KAT2A inh	PKM2 activator	GoLoco inh red
CCOc1ccc(NC(=O)Cn2c(=O)n(Cc3ccc(C(=O)NCc4ccc(C)cc4)cc3)c(=O)c3ccccc32)cc1	10µM*	nt	-1%	-2%	nt	nt
Cc1ccc(C(=O)C2=C(O)C(=O)N(c3ncccn3)C2c2cccc(Cl)c2)o1 (centres undefined)	nt	nt	nt	-3%	6.3µM*	15%
c1ccc2[nH]c(SN3CCOCC3)nc2c1	nt	nt	nt	-19%	0%	8.9µM*
CC(=O)Oc1ccc(Cn2cnc3cc4ccccc4cc32)cc1	3%	-2	-6%	-2%	1%	0%
CC(=O)c1ccc2c(c1)C1C=CCC1C(C(=O)O)N2 (centres undefined)	5%	0	2%	?	7%	-32%
CCn1c(C)[n+](CCOCC[n+]2c(C)n(CC)c3cc(Cl)c(Cl)cc32)c2cc(Cl)c(Cl)cc21	-1%	0	-3%	-6%	-2%	7.9µM*
CCOC(=O)c1c(CSC(=N)N)n(C)c2cc(Br)c(OC(C)=O)cc12	17%	-1	-12%	-2%	16µM*	6%
N#Cc1c(N)n(CCOC(=O)c2cccc(Br)c2)c2nc3ccccc3nc12	-14%	0	-15%	nt	3%	3%
[N-]=C=C1C(=O)NC(=O)C([n+]2ccc(-c3ccncc3)cc2)C1c1ccccc1C(F)(F)F (centres undefined)	4%	6	-4%	-3%	-8%	-17%
Cc1ccc(CNC(=O)CCS(=O)(=O)c2cc(Br)cc3c2N(C(=O)C2CC2)CC3)o1	10%	0	0%	-2%	7.9µM*	56%
COC(=O)c1c(C(=O)OC)c2cccc3cc(-c4ccccc4)c4ccc1c4n32	-9%	0	-3%	-11%	9%	18µM*
Cc1ccc(CN2CCN(Cc3cccn3-c3ccccn3)CC2CCO)o1 (centres undefined)	-12%	-3	1%	-13%	2%	-10%
O=C(O)c1ccc(Cl)c2c1C1C=CCC1C(c1ccccn1)N2 (centres undefined)	nt	nt	nt	?	1%	10µM*
CCn1ccc2cc(OC)ccc2c1=S	-4%	-3	-4%	-7%	3%	9%
O=C(NC(Cc1ccccc1)C(=O)NC(Cc1ccccc1)C(=O)O)c1ccccc1 (centres undefined)	-8%	1	0%	1%	-1%	-4%
CC[N+](C)(C(=O)O)/C(=C\c1ccccc1)c1ccnc2ccccc12 (centres undefined)	nt	nt	11µM*	nt	nt	nt
COc1ccc(/C=C2\CC/C(=C\c3ccc(OC)cc3OC)C2=O)c(OC)c1	8.9µM*	28	-23%	-6%	3%	15%
CCn1nc(-c2ccccc2)c2nc3ccccc3nc21	25µM*	10	13µM*	-19%	-7%	-3%
Cc1ccccc1NC(=O)/C=C/c1ccc([N+](=O)[O-])s1	10µM*	-1	6.3µM*	-7%	-7%	-1%
CC(=O)C1=C(C)NC(SCC(=O)c2ccc(Cl)cc2)=C(C#N)C1c1ccco1 (centres undefined)	25µM*	1	?	-18%	16%	45%
CNS(=O)(=O)c1ccc2c(c1)oc(=O)c1cc(S(=O)(=O)NC)ccc12	-7%	0	0%	-4%	1.6µM*	5%
Cc1cc(C)n(CCN(C)C(=O)C2CCC(=O)N(CCc3cccc(F)c3)C2)n1 (centres undefined)	1%	0	4%	3%	nt	nt
CC(C)C1Oc2ccccc2N(CC(=O)N(Cc2ccccn2)CC2CCCO2)C1=O (centres undefined)	-20%	-3	-8%	-2%	-3%	0%
O=C(CSc1nnc(SCc2ccccc2)s1)N/N=C/c1c[nH]c2ccccc12	4%	0	-2%	-7%	?	-3%
Cc1ccc2nc(NS(=O)(=O)c3ccc(Cl)cc3)c(Nc3ccc(C(=O)O)cc3)nc2c1	4.5µM*	nt	-3%	1%	nt	nt
SMILES	Vif-APOBEC3F blk	IL-2 act	Vif-A3G inh	KAT2A inh	PKM2 activator	GoLoco inh red
Cn1c(CCNC(=O)c2ccco2)nc2cc(NS(=O)(=O)c3ccccc3)ccc21	-2%	-1	2%	-5%	3.2µM*	9%
CCOC(=O)C1CCCN(c2cc(C)nc3c(-c4ccccc4OC)c(C)nn23)C1 (centres undefined)	-3%	nt	1%	-3%	nt	nt
NNC(=O)Cn1c(COc2ccc(Cl)cc2)nc2ccccc21	2%	-5	0%	2%	-1%	1%
Cc1ccc(S(=O)(=O)N2CCN(C(=O)CSc3ccc(Cl)cc3)CC2)cc1	5%	-1	2%	-9%	14µM*	nt
CCCCOc1ccc(C2OC34CCCCC3C(C#N)(C#N)C2(C#N)C(=N)O4)cc1 (centres undefined)	?	0	-2%	-11%	-1%	25µM*
COCCn1c(N)c(C#N)c2nc3ccccc3nc21	9%	-3	-2%	?	3%	8%
CC1Cc2ccccc2N1c1nc(C2CC2)nc2c1nnn2Cc1ccccc1 (centres undefined)	-2%	1	-1%	?	-8%	18%
Cc1oc(-c2cccc(Cl)c2)nc1CN1CCCC(C(=O)NCCc2ccc(Cl)cc2)C1 (centres undefined)	8%	nt	-1%	-1%	nt	nt
O=C(NCCCn1cccn1)C1CCC(=O)N(CCc2ccccc2)C1 (centres undefined)	1%	1	2%	-6%	nt	nt
Cn1cc(/C=C/c2ccnc3ccccc23)c2ccccc21	nt	nt	10µM*	nt	nt	nt
Cc1ccc2c(Cl)c(C)c(N3CCCC3)nc2n1	22µM*	0	2%	0%	-3%	8%
O=C(O)CCC(=O)Nc1ccc(N2CCCCCC2)cc1	-5%	-2	0%	2%	-14%	-30%
COc1cc(C)c(S(=O)(=O)N2CCN=C2c2ccccc2)cc1C	5%	0	-1%	-5%	-4%	0%

Screening results deposited in PubChem BioAssay by National Center for Advancing Translational Sciences (NCATS).
